# Inconclusive results are not listed. Unmarked numbers belong to inactive results. The source made the active and inactive calls. Calls follow the shape of the dose curve; as a rule, active = well fitted cell-killing curve with a large enough effect in the repeat runs; inconclusive = weak or mixed curves, or effect the other way; inactive = flat fitted curve, though single readings scatter.
# Test: qHTS RealTime-Glo MT Cell Viability Assay in HEK293 cells - 32 hour (AID 1224868); also: nearly all actives have a fitted effect of over 50% in size; as to activity change, negative = cytotoxic: top concentration of the series differs between compounds
# Settings: RealTime-Glo luminescence; series mostly up to 76.8 µM; activity change, negative = cytotoxic: at the top concentration
# From the text: National Center for Advancing Translational Sciences [NCATS]
# NIH Chemical Genomics Center [NCGC]
# U.S. Environmental Protection Agency [EPA]
# National Institutes of Environmental Health Sciences [NIEHS]
# National Toxicology Program [NTP]
# U.S. Food and Drug Administration [FDA]
# Measure of cell viability is critical in the cell-base assay. Analysis of cell viability is necessary for the characterization of cell responses to cytotoxic drugs and environmental stress. A RealTime-Glo MT Cell Viability Assay to monitor cell viability in real time of continues cell culture during 40 hours of compound treatment was used to screen Tox21 10K library compounds in Hek293 cells. The RealTime-Glo MT Cell Viability Assay is a nonlytic, homogeneous, bioluminescent method to measure cell viability in real time using a simple, plate-based method. The assay involves adding NanoLuc luciferase and a cell-permeant prosubstrate to cells in culture. Viable cells reduce the proprietary prosubstrate to generate a substrate for NanoLuc luciferase. This substrate diffuses from cells into the surrounding culture medium, where it is rapidly used by the NanoLuc Enzyme to produce a luminescent signal. The signal correlates with the number of viable cells, making the assay well suited for cytotoxicity studies.
# Tox21 Assay Protocol Summary:
# The mixture of Hek293 cell suspension and reagents were dispensed at 600cells/6 ul/well in 1536-well tissue culture treated black solid bottom plates using a Multidrop dispenser. After the assay plates were incubated at a 37 C/5% CO2 incubator for 5 hours, 23 nL of compounds dissolved in DMSO, positive and negative controls was transferred to the assay plate by a pintool work station. The plates were incubated at 37 C for 40 hours. The luminescence intensity were measured at 0h, 8h, 16h, 24h, 32h and 40h time points using ViewLux plate reader during compound treatment.
# % is scaled to controls: 0 for no effect and ±100 for the full control effect; potency is read from the fitted curve at half-maximal effect.
Compound,"activity change, negative = cytotoxic",Potency
CC(=O)N(CC(=O)N(C)C)c1ccccc1,0.798% [at 35.3 µM],
CC(C)(C)C1CCCCC1O (stereo not given),-3.07%,
CCCCCCc1ccc(N)cc1,3.55%,
CC(C)c1ccccc1C(C)C,-24%,
COCCOCCOCCOCCOC,1.73%,
Cn1c(NCCN(CCO)CCCc2ccc([N+](=O)[O-])cc2)cc(=O)n(C)c1=O,-16% [at 35.3 µM],
O=S1(=O)c2cccc3cccc(c23)N1CCCN1CCN(c2ccc(F)cc2)CC1,-8.3% [at 35.3 µM],
CCCCCCCCCCCCCCCCCBr,6.52% [at 15.8 µM],
CC/C(=C\C(=N/O)C(N)=O)C(C)[N+](=O)[O-] (stereo not given),24.9%,
CC(C)(C)c1cc(CCC(=O)OCC(COC(=O)CCc2cc(C(C)(C)C)c(O)c(C(C)(C)C)c2)(COC(=O)CCc2cc(C(C)(C)C)c(O)c(C(C)(C)C)c2)COC(=O)CCc2cc(C(C)(C)C)c(O)c(C(C)(C)C)c2)cc(C(C)(C)C)c1O,5.77% [at 35.3 µM],
Cc1ccccc1N=Nc1ccc(N=Nc2c(O)ccc3ccccc23)c(C)c1,0.401% [at 35.3 µM],
NC(=S)N/N=C/c1cccnc1,7.2% [at 35.3 µM],
CC(CN)CCCN (stereo not given),4.75%,
C1=Cc2ccccc2C1,2.8%,
c1ccc(OCc2ccc(CCCN3CCOCC3)cc2)cc1,,19 µM (active)
CCOc1cc(OCC)c(C(=O)CCC(=O)O)cc1OCC,7.15% [at 35.3 µM],
Cc1ccc(C)o1,-14%,
CC(C)(C)c1ccc(S)cc1,1.89%,
CCCCC(CC)(CO)CO,-4.43%,
CCCc1ccccc1,3.38%,

Compound,"activity change, negative = cytotoxic",Potency
O=C(C(=O)c1ccc(Br)cc1)c1ccc(Br)cc1,3.98% [at 15.8 µM],
Cc1ncsc1CCO,8.76%,
Cc1ccc(C(=O)C(C)CN2CCCCC2)cc1 (stereo not given),12.6% [at 35.3 µM],
CC(C(=O)O)c1ccc(-c2ccccc2)c(F)c1 (stereo not given),1.1%,
O=S1(=O)N=C(O)c2ccccc21,1.23% [at 35.3 µM],
C=CC[N+]1([C@H]2C[C@H]3[C@@H]4CC[C@H]5C[C@H](OC(C)=O)[C@@H](N6CCCCC6)C[C@]5(C)[C@H]4CC[C@]3(C)[C@H]2OC(=O)CC)CCCCC1,-19% [at 35.3 µM],
C[C@@H](C1=C(CCN(C)C)Cc2ccccc21)c1ccccn1,-15.8% [at 35.3 µM],
CC(=O)NCCCS(=O)(=O)O,9.27% [at 35.3 µM],
CC(=O)c1c(C)c([N+](=O)[O-])c(C(C)(C)C)c([N+](=O)[O-])c1C,-14.5%,
COC(Cc1ccccc1)OC,15.6%,
ClC(Cl)(Cl)c1ccc(C(Cl)(Cl)Cl)cc1,-9.68%,
CCOc1nc2cccc(C(=O)O)c2n1Cc1ccc(-c2ccccc2-c2nn[nH]n2)cc1,1.3% [at 35.3 µM],
CC(C)CCCC(C)CCO (stereo not given),14%,
O=C(CCN1CCN2CCCC2C1)N1c2ccccc2Sc2ccc(Cl)cc21 (stereo not given),-23% [at 15.8 µM],
O=C(/C=C/c1ccc(O)c(O)c1)O[C@@H]1C[C@](O)(C(=O)O)C[C@@H](O)[C@H]1O,-3.98%,
CN(C)C/C=C(/c1ccc(Br)cc1)c1cccnc1,2.92% [at 35.3 µM],
NCCCOCCOCCOCCCN,-0.0493%,
N#CCCNCCC#N,4.86%,
CCN(CC)CCc1nc(-c2ccccc2)no1,-0.954% [at 35.3 µM],
Cc1cccc(OCCOc2cccc(C)c2)c1,-22.8%,

# Reference: PubChem BioAssay (Tox21)
